From PubChem BioAssay (NCI)
Compounds without any hit were thinned out: in the full panel of roughly 83,000, 20% have a hit.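 Cells were grown in 96-well plates and exposed to the test compound at a single concentration for 48 hours; results are reported as percent growth, with values below 10 considered active.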 Values without a mark were called inactive. Activity calls are given as the source filed them.

test system: SK-MEL-28 melanoma; experiment: NCI-60 one-dose screen, 48 h (100 = growth as untreated, 0 = no growth, -100 = all killed); conditions: 10 µM
Method: Growth inhibition of the SK-MEL-28 human tumor cell line is measured as a screen for anti-cancer activity. Cells are grown in 96 well plates and exposed to the test compound for 48 hours. Compounds are tested at a single concentration, which is 10^-5 M for most compounds. The reported endpoint is percent growth (GI% or GIPRCNT), where numbers from 0 - 100% represent growth inhibition, and numbers from -100% - 0 represent cell death. For example, a value of 40 represents 60% growth inhibition. A value of 0 means no net growth occurred over the course of the experiment. A value of -40 indicates 40% of cells at the beginning of the experiment died by the end of the experiment. A value of -100 means all cells are dead at the end of the experiment.
NCI-60 Human Tumor Cell Lines Screen was performed using the standard one-dose NCI protocol, which is described in more detail at https://dtp.cancer.gov/discovery_development/nci-60/default.htm.
Compounds with GIPRCNT values below 10 were considered active. Activity score was based on GIPRCNT using the following formula: […]
Score is 0 for GIPRCNT values of 100 or above, 50 for GIPRCNT values of 0, and 100 for GIPRCNT values of -100.

SMILES	growth
O=C(NC(=S)Nc1cccc(NC(=S)NC(=O)c2ccccc2)c1)c1ccccc1	55.3%
COc1ccc(-c2cn[nH]c2-c2ccc(OC)c(O)c2)cc1	89.1%
COc1ccc(OC)c(NC(=O)/C(C#N)=C/c2ccco2)c1	104%
COc1ccc2sc3c(NCCCN)nc4ccccc4c3c(=O)c2c1	84.8%
Oc1ccc(-c2nc(-c3ccc4oc5ccc(-c6[nH]c(-c7ccc(O)cc7)nc6-c6ccccc6)cc5c4c3)c(-c3ccccc3)[nH]2)cc1	77.8%
O=NN(Cc1cccnc1)C(=O)NC1CCCCC1	104%
COc1ccc(C2c3ccc4ccccc4c3Oc3ncn(CCCn4ccnc4)c(=N)c32)cc1OC (stereo not given)	68.2%
CCCCCCn1c(=N)n(CC(O)COc2cccc(C)c2)c2ccccc21 (stereo not given)	-92.3% (active)
O=C(Nc1ccc(I)cc1F)c1cc(Br)ccc1O	-3.35% (active)
COc1ccc(C2=C(c3cccc(OC)c3)C(=O)c3ccc(C)nc3C2=O)cc1	50.7%
COC(=O)/C(CCC=C(C)C)=C1\[C@@H](OC(C)=O)C[C@@]2(C)[C@H]1C[C@@H](O)[C@H]1[C@@]3(C)CC[C@H](NCCO)[C@@H](C)[C@@H]3CC[C@@]12C	106%
O=C(NN1C(=O)CSC1c1ccc(Cl)cc1)c1[nH]c2ccc(F)cc2c1-c1ccccc1 (stereo not given)	101%
CCCC(c1nnnn1C1CCCCC1)N1CCN(C(=O)c2ccco2)CC1 (stereo not given)	65.6%
COc1cc(/C=C/C(=O)c2ccc(Cl)cc2)cc(CN2CCCCC2)c1O	97.9%
Cc1cc2c(c(C)c1Cl)C(=O)/C(=C/c1ccco1)O2	107%
O=CCCCC(O)C=O (stereo not given)	111%
O=C(c1nc2ccccc2[nH]1)C1C(c2ccc([N+](=O)[O-])cc2)C2CC3CCCCC3N2[C@@]12C(=O)Nc1cc(Cl)ccc12 (stereo not given in full)	44.9%
O=c1c(-c2nc3ccccc3[nH]2)cc2ccccc2n1Cc1cn(Cc2ccc(F)cc2)nn1	45.1%
Cc1cccc2c(=O)c3c(sc12)c(N1CCNCC1)nc1ccccc13	80.1%
O=S1(=O)CCN(Cc2ccccc2)CC1	102%

SMILES	growth
COc1cc(C(=O)O/N=C(\N)Cc2cccc3ccccc23)cc(OC)c1OC	-97% (active)
CC[C@@H](C)[C@H](NC(=O)Cn1cc(CNC(=O)[C@@H](NC(=O)OCc2ccccc2)C(C)C)nn1)C(=O)O	113%
NCCOc1ncccc1/C=C1\c2ccccc2-c2ccc([N+](=O)[O-])cc21	-22% (active)
CN(C)/C=C1\SC(=Nc2ccc(Cl)cc2)NC1=O	101%
CN(C)c1ccc(N=Cc2ccc(N3CCOCC3)cc2)cc1	114%
COc1ccc(Nc2cc(C)nc(NCc3ccccc3)n2)cc1	63.9%
CN1C(=O)N(C)C2C1NN=c1s/c(=C\c3ccc([N+](=O)[O-])cc3)c(=O)n12 (stereo not given)	76.9%
Cn1c(/C=C(\C#N)c2cccc(C(F)(F)F)c2)nc2c(N3CCOCC3)nc(Cl)nc21	-87.2% (active)
O=C(O)CCCN1C(=O)C2C3CCC(C3)C2C1=O (stereo not given)	113%
O=C(N/N=C/c1ccccc1Cl)C(=O)Nc1cccc(C(F)(F)F)c1	113%
COc1ccc(CCN2C(=O)CCSC2=S)cc1	77.7%
Cn1nc(C(F)(F)F)c(-c2ccc(Cl)c(C(F)(F)F)c2)c1-c1ccc(OCc2ccc(Cl)cc2)cc1O	31.2%
COc1ccc(CCN2CCC(CN(C)Cc3cnn(-c4ccccc4)c3)CC2)cc1	33.4%
O=C1CCC(N2C(=O)c3cccc(NCCCCCCOc4ccc(Nc5nccc(Nc6ccccc6)n5)cc4)c3C2=O)C(=O)N1 (stereo not given)	82.9%
COc1ccc(-c2nc(-c3ccccn3)c(-c3ccccn3)n2CC(C)C)cc1OC1CCCC1	35.9%
CCCCN1CCN(c2ccc3nc(-c4ccc5nc(-c6ccc(OC)c(OC)c6)[nH]c5c4)[nH]c3c2)CC1	-71.2% (active)
O=C(Nc1ccccc1O)c1ccc(-c2ccc(Cl)cc2Cl)o1	98.6%
c1ccc2c(c1)oc1cc3sccc3nc12	109%
COc1ccc(S(=O)(=O)N(Cc2ccc3c(n2)C=CC(C)(C)O3)C2CCC2)cc1OC	-18.8% (active)
CCCCNc1nc(NC(C)(C)C)nc(NC(C)(C)C)n1	61.4%
